High-throughput results from PubChem BioAssay.
Hsp90 Hop PPI: changes Hsp90-Hop TPR2A binding signal, up or down; Potency, µM (doses to about 57 µM); 71,000 compounds, 0.44% hits; AlphaScreen TPR2A-His6 binding biotin-Hsp90 C-terminal peptide; active = well fitted curve in either direction with a large enough effect; inconclusive = small, poorly fitted or top-dose-only effect, or another doubt
Tau filament bind: tau filament binding. Potency, µM (doses to about 57.1 µM). AID 596. 71,000 compounds, 2% hits. P10636. recombinant tau filaments, thioflavin S fluorescence, 15 h; filaments grown with octadecylsulfate alongside compound;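 note: actives lower thioflavin S fluorescence by blocking filaments or displacing dye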
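Quantitative HTS: thioflavine S signal from ODS-induced tau filaments, excited at 450 nm, emission 510 nm. Conditions: 1 uM tau, 30 uM ODS, 15 h at 37 C, pH 7.4.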
BRCT inh green: blocks human BRCA1 BRCT binding to phosphopeptide, green readout; AID 875; 75,000 compounds, 0.05% hits; BRCA1 BRCT-phosphopeptide binding, green fluorescence polarization; Potency, µM (top dose mostly 76.9 µM), usual class: inhibitors; P38398
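Compounds were incubated for 12 min at room temperature with a complex of 100 nM fluorescein-tagged pBACH1 decapeptide and 250 nM His-tagged BRCT protein. Buffer was phosphate pH 7.3 with EDTA, DTT and Tween 20. Disruption of binding lowers the polarization signal.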
BRCT inh red: BRCT-phosphoprotein interaction inhibition (red fluorophore); BRCT-phosphopeptide binding, red fluorescence polarization; Potency, µM (titrated, usually from 76.9 µM), actives largely listed as inhibitors; 75,000 compounds, 0.03% hits; AID 892
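Fluorescence polarization: 100 nM His-tagged BRCA1 BRCT with 100 nM TAMRA-labelled phospho-BACH1 decapeptide, phosphate buffer pH 7.3 with 150 mM NaCl, DTT, 0.01% Tween 20; 12 min RT. Binding inhibition seen as FP decrease.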
DNA Pol III inh: inhibitors of bacterial DNA polymerase III holoenzyme | Potency, µM (top dose mostly 57.1 µM) | reconstituted DNA polymerase III holoenzyme replication, biochemical | 71,000 compounds, 0.25% hits | AID 603
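Reconstituted *E. coli* holoenzyme (0.35 nM Pol III, 1 nM beta, 154 nM SSB, 2 nM primase) was preincubated with compound for 15 min at RT. Synthesis on 1.4 nM ssM13Gori ran 35 min, then was stopped with PicoGreen/EDTA and read as dsDNA fluorescence.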
YjeE inh: YjeE (TsaE) inhibition, E. coli | P0AF67 | purified YjeE enzyme, qHTS inhibition assay | Potency, µM | 71,000 compounds, 0.05% hits | AID 605
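Fluorescence polarization of a BODIPY Texas Red–ADP probe (2 uM) bound to purified YjeE (10 uM) was read after 15 min room-temperature incubation with compounds. Loss of polarization marks inhibitors; ADP serves as titrated control.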
Numbers stand for hits; - = inactive; ? = inconclusive; . = no result shown; ! = not confirmed by another sample; [ ] = dose if it differs, or a comment. This is a sample that favours compounds with a hit; in the whole collection about 2.3% have one here. Unless noted, calls come from the whole dose curve; as a rule, active = well fitted curve in the direction sought with a large enough effect; inconclusive = small, poorly fitted or top-dose-only effect, or another doubt; inactive = no such curve, though single readings can be large; an effect the other way counts as inactive or inconclusive.

SMILES	Hsp90 Hop PPI	Tau filament bind	BRCT inh green	BRCT inh red	DNA Pol III inh	YjeE inh
COc1ccc(NC(=O)C2CCCN2S(=O)(=O)c2ccc3c(c2)CCC(=O)N3)c(OC)c1 (stereo not drawn)	-	25.1µM	-	-	-	-
C=CCOC(=O)C(C#N)c1nc2ccccc2nc1N1CCN(Cc2ccccc2)CC1 (stereo not drawn)	-	1.6µM	-	-	-	-
COc1ccc(CNc2nc(-c3ccccc3OC)nc3ccccc23)c(OC)c1	-	-	-	-	-	-
Nc1nc2ccccc2[nH]1	-	-	-	-	-	-
C=C(CO)C1Cc2c(ccc3c2OC2COc4cc(OC)c(OC)cc4C2C3=O)O1 (stereo not drawn)	.	.	-	-	.	.
Cc1cccc(CNc2ncncc2-c2cccnc2)c1	-	-	-	-	-	-
COCC(C)OC(=O)C(C#N)c1nc2ccccc2nc1N1CCN(Cc2ccccc2)CC1 (stereo not drawn)	-	3.2µM	-	-	-	-
S=C(c1ccc(-c2cc(Cl)ccc2Cl)o1)N1CCOCC1	.	.	-	-	.	.
CCc1ccc2oc(-c3cc(N)ccc3Cl)nc2c1	-	-	-	-	-	-
CCOc1cccc(C(=O)Nc2ccc(N(CC)CC)cc2)c1	-[11 µM]	3.16µM	-	-	-[11.4 µM]	-
C=CCn1c2ccccc2c2nnc(SCCCn3c(=O)[nH]c4ccccc43)nc21	-	3.2µM	-	-	-	-
CCOc1ccc(OCc2ccc(C(=O)Nc3ccc(Cl)cn3)o2)cc1	-	-	-	-	-	-
Cc1cc(C)c(C#N)c(SCC(=O)CC(=O)OC(C)C)n1	-	-	-	-	-	-
Cc1ccc(O)c(N=CC2=C(O)c3ccccc3C2=O)c1	?	7.9µM	-	-	-	-
COc1cc(NC(=O)c2ccccc2)c(OC)cc1NC(C)=O	?	-	-	-	-	-
Cc1nn(C)c(C)c1N=Cc1c(O)ccc2ccccc12	-	?	-	-	-	-
Nc1cc(-c2cccc(F)c2)nn1S(=O)(=O)c1cccc2nsnc12	?	15.8µM	-	-	-	-
CC1CCCCN1Cc1nc2c(c(=O)n(C)c(=O)n2C)n1Cc1c(F)cccc1Cl (stereo not drawn)	-	-	0.631µM	?	-	79.4µM
O=S(=O)(NCCC1=CCCCC1)c1cccc2nsnc12	-	?	-	-	-	-
Cc1cc(C)c(C#N)c(SCC(=O)OC2CCCCC2)n1	32µM	-	-	-	-	-
CCS(=O)(=O)Nc1c(C(=O)O)[nH]c2ccccc12	-	20µM	-	-	-	-
COc1ccc(CNc2ncncc2-c2ccccc2C(F)(F)F)c(OC)c1	-	-	-	-	-	-
O=c1c(-c2cccs2)nc2cnc(N3CCNCC3)nc2n1Cc1cccs1	?	-	-	-	7.9µM	-
Cc1cc2cc(CN3C(=O)c4ccccc4C3=O)ccc2n1C	-	20µM	-	-	-	-
Cc1nc(N=Nc2cc(S(=O)(=O)O)c3cc([N+](=O)[O-])cc(S(=O)(=O)O)c3c2)c(COP(=O)(O)O)c(C=O)c1O	-	?	?	-	32µM	-
SMILES	Hsp90 Hop PPI	Tau filament bind	BRCT inh green	BRCT inh red	DNA Pol III inh	YjeE inh
O=c1c(-c2cc(F)cc(F)c2)nc2cnc(N3CCNCC3)nc2n1Cc1cccs1	-	?	-	-	-	-
CS(=O)(=O)Nc1cccc(-c2nccc(NCc3ccccc3)n2)c1	-	-	-	-	-	-
O=C(O)CC/C=C\CC[C@H]1[C@@H](N2CCCCC2)[C@@H](O)C[C@@H]1OCc1ccc(-c2ccccc2)cc1	-	?	-	-	-	-
CN1CCN(c2ncc3nc(-c4ccc(Cl)cc4)c(=O)n(Cc4cccs4)c3n2)CC1	-	2µM	-	-	-	-
COc1ccccc1N=c1oc2c(OC)cccc2cc1C(=O)NCc1ccco1	-	2.5µM	-	-	-	-
CCCCCOC(=O)c1cc(=O)[nH]c2ccccc12	-	10µM	-	-	-	-
C=C1CC[C@H](O)C/C1=C/C=C1\CCC[C@]2(C)[C@H]1CC[C@H]2[C@@H](C)/C=C\[C@@H](C)C(C)C	-	-	-	-	-	-
O=c1c(-c2cc(F)cc(F)c2)nc2cnc(N3CCNCC3)nc2n1C1CC1	-	-	-	-	-	-
COC(c1ccccc1)C(C)C(OC)C(C)C(OC)C(C)C(C)=O (stereo not drawn)	.	.	-[15.4 µM]	-[15.4 µM]	.	.
CCNc1sc(C(=O)c2cccs2)c(N)c1-c1nc2ccccc2s1	?	13µM	-	-	-	-
NNc1nncc2ccccc12	13µM!	-	-[3.08 µM]	-	-	-
